25 molecules from PubChem BioAssay AID652039 (The Scripps Research Institute Molecular Screening Center, 2013) can be followed below.

The structures appear in SMILES notation. Among all 370,000 compounds or so, about 3,300 (0.89%) were called active.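 The calls were made as follows: active = activation above the mean of all tested compounds plus 3 SD, computed per campaign excluding outliers beyond control limits (cut at about 13% in these data); inactive = the rest.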 The list comes from a sample in which actives are over-represented; it also holds similar structures and randomly drawn compounds.

This experiment deals with Kallikrein-7 (Homo sapiens) (UniProt P49862). The experiment is described as follows: proKLK7 zymogen activators, primary screen, biochemical, fluorescence intensity (AID 652039). The following applies: purified proKLK7, EDANS-DABCYL substrate fluorescence; at 7 µM; hits give high values.
Chain of Kallikrein-7 (Homo sapiens) (P49862 whole entry, looked up): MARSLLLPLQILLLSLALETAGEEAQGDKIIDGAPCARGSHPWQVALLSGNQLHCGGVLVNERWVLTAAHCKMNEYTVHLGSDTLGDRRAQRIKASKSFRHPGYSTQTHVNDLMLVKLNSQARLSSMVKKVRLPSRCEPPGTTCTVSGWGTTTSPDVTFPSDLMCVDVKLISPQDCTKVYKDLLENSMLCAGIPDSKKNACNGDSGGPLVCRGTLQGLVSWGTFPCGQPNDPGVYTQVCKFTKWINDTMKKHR
On to `COc1cccc(-c2nc3ccc(N4CCN(C)CC4)cc3[nH]2)c1`, for which the activation is 68.7% (active). Regarding `CCN(CC)C(=O)[C@@H]1C=C2c3cccc4[nH]c(Br)c(c34)C[C@H]2N(C)C1`, the activation was -1.09% (inactive). On to `Cc1nc2ccc(N3CCN(C)CC3)cc2nc1C`, for which the activation is 83.6% (active). As to `COC(=O)COc1cc(C)cc2oc(=O)c3c(c12)CCCC3`, the activation was 14.7% (active). Turning to `CCOc1ccc(-c2cc(C)[n+](CCN(CC)CC)c(-c3ccc(OCC)cc3)c2)cc1`, the activation is 44.7% (active). Consider `Brc1ccc2c(c1)CNCc1cnnn1-2`, for which the activation is 0.31% (inactive). As to `COP(=O)(Sc1ccccc1)C(Cc1ccccc1)NC(=O)OCc1ccccc1` (stereo not given), the activation was 0.08% (inactive). `Cc1cc(OCc2cc(C(=O)O)oc2C)c2c3c(c(=O)oc2c1)CCCC3`: the activation was 9.69% (inactive).

Regarding `COc1cc(Cn2c(N)c(C(=O)NCc3ccco3)c3nc4ccccc4nc32)cc(OC)c1OC`, the activation is -1.84% (inactive). Turning to `CCC(C)NC1(c2ccccc2)CCCCC1` (stereo not given), the activation is 0.13% (inactive).

Turning to `COc1ccc(-c2nn(CCC#N)cc2C(=O)O)cc1`, the activation is -0.57% (inactive). Turning to `Clc1ccc([C@@H]2CC3CCC2N3)cn1` (stereo not given in full), the activation is 0.62% (inactive). Take `COc1cc(OC)cc(C(=O)NCCN2CCC3(CC2)C(=O)NCN3c2ccccc2)c1`: the activation was 0.06% (inactive).

In the case of `Cc1ccccc1CCC[C@@H](CC1CCCCC1)CN(C)C(=O)Oc1ccccc1`, the activation was 0.38% (inactive). On to `C[C@H]1CN([C@@H](C)CO)C(=O)CCCn2nncc2CO[C@H]1CN(C)C(=O)Oc1ccccc1`, for which the activation was -0.02% (inactive).

For the molecule `CCOC(=O)c1c(N)n(CCN2CCOCC2)c2nc3ccccc3nc12`, the activation was 27.2% (active). Consider `c1ccc2sc(C3CCCNC3)nc2c1` (stereo not given), for which the activation was 0.61% (inactive).

As for `Cc1cc(N2CCNC[C@@H]2C)ccc1N1CC[C@H](O)C1`, the activation was 1.32% (inactive). As for `O=C(OCCN1CCOCC1)C1(c2ccccc2)CCCC1`, the activation was 0.22% (inactive). For the molecule `COc1ccc2c(c1)[C@@]13CCCCC1[C@@H](C2)NCC3` (stereo not given in full), the activation is 0.08% (inactive). The figure for `COc1ccc(C(=O)CC2C(=O)N(C)C(=O)N(C)C2=O)cc1` is -0.07% (inactive); for `c1ccc(CCN2CCC3(CC2)OCCO3)cc1` it is 0.24% (inactive); for `COc1ccccc1C1=NCc2nnc(CSC)n2-c2ccc(Cl)cc21` it is -0.06% (inactive).

For the molecule `CS(=O)(=O)N1CCC2CCNC2C1` (stereo not given), the activation was -0.49% (inactive).

Regarding `O=S(=O)(c1ccccc1)N1CCC2CCNC2C1` (stereo not given), the activation is -0.08% (inactive).
